This passage reports growth results from PubChem BioAssay (NCI).

About 83,000 compounds went through this panel and 20% of them were active in at least one assay; those are over-represented in the sample as a whole.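 Percent growth is the endpoint: 0 to 100 indicates growth inhibition (40 means 60% inhibition), 0 means no net growth, and negative values indicate cell death.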 Unmarked numbers belong to inactive results. Calls of active or inactive are those of the source.

The subject of the test is KM12 colon. Description: NCI-60 one-dose screen, 48 h (100 = growth as untreated, 0 = no growth, -100 = all killed). Conditions: 10 µM unless noted. The method, then: Growth inhibition of the KM12 human tumor cell line is measured as a screen for anti-cancer activity. Cells are grown in 96 well plates and exposed to the test compound for 48 hours. Compounds are tested at a single concentration, which is 10^-5 M for most compounds. The reported endpoint is percent growth (GI% or GIPRCNT), where numbers from 0 - 100% represent growth inhibition, and numbers from -100% - 0 represent cell death. For example, a value of 40 represents 60% growth inhibition. A value of 0 means no net growth occurred over the course of the experiment. A value of -40 indicates 40% of cells at the beginning of the experiment died by the end of the experiment. A value of -100 means all cells are dead at the end of the experiment.
NCI-60 Human Tumor Cell Lines Screen was performed using the standard one-dose NCI protocol, which is described in more detail at https://dtp.cancer.gov/discovery_development/nci-60/default.htm.
Compounds with GIPRCNT values below 10 were considered active. Activity score was based on GIPRCNT using the following formula: […]
Score is 0 for GIPRCNT values of 100 or above, 50 for GIPRCNT values of 0, and 100 for GIPRCNT values of -100.
With `COc1cc(CCn2nnc3c(Nc4ccc(N5CCOCC5)cc4)ncnc32)cc(OC)c1`, the growth was 81.6%.
With `Cc1ccc(S(=O)(=O)NCCCNc2nccc(-c3c(-c4ccccc4)nc4sccn34)n2)cc1`, the growth was 18.6%.
As for `COc1ccc(/C=C/c2nc(N3CCOCC3)c3cc(F)c(F)cc3n2)cc1OC`, the figure is 28.1%; as for `COc1cc(NC(=O)CSc2nc3ccc(C)cc3c(=O)n2-c2ccccc2)cc(OC)c1OC`, 75.1%; as for `COc1ccc(Cl)cc1NC(N)=S`, 105%.
As to `C=CCN=C1NC(=O)/C(=C/c2cc(C(C)(C)C)c(O)c(C(C)(C)C)c2)S1`, the growth is 61.4%.
Next, `CCOc1ccc(/C=C/C=N/NC(N)=S)cc1`: 84%.
As for `COc1cc(Cn2c(SCC(=O)Nc3cc(OC)c(OC)c(OC)c3)nc3ccccc3c2=O)cc(OC)c1OC`, the figure is 99.1%; as for `COc1ccc(-n2cnc3c(sc4ncc(Cl)cc43)c2=O)cc1`, 55.1%; as for `C=CCc1cc(Cl)cc2c(OC(C)=O)c(C(C)=O)c(-c3ccccc3)nc12`, 99.5%.
As for `Cc1nc2sccn2c1-c1csc(Nc2ccccc2Cl)n1`, the figure is 29.6%.
On to `Cc1cc(Nc2nc(-c3ccc(F)cc3)nc3ccccc23)n[nH]1`, for which the growth was 14.8%.
Next, `Cc1oc2nc[nH]c(=O)c2c1C(=O)/C=C/c1ccc(Cl)cc1`: 13.6%.
Next, `O=C(O)c1ccc(-n2c(=O)c3ccccc3c3ccccc3c2=O)cc1`: 104%; `Nc1c(C(=O)Nc2cccc(C(F)(F)F)c2)sc2nc3c(cc12)CCCCCC3`: 30.1%; `O=C1CCCCN1CCCCC#Cc1ccccc1C#Cc1ccccn1`: 111%.
As to `O=S(=O)(c1ccccc1)n1ccc(-c2ccc3c(c2)CCO3)n1`, the growth is 91.9%.
Consider `Cc1cc(C)c2c(=O)[nH]c(SCC(=O)Nc3cccc(S(=O)(=O)N(C)C)c3)nc2n1`, for which the growth was 112%.
On to `CC(=O)Nc1nc(C(=O)N2N=C(C)/C(=C/c3ccccc3)C2=O)cs1`, for which the growth was 102%.
As for `CCC(c1ccc(OC)cc1)C(CC)c1ccc(O)c(CN2CCCC2)c1` (stereo not given), the figure is 27.9%; as for `Cc1oc2nc[nH]c(=O)c2c1C(=O)/C=C/c1ccc(Cl)cc1Cl`, 52.1%.
As for `COc1ccc(OC)c(C(=O)c2oc3ccc(Br)cc3c2N)c1`, the figure is 30.6%.
For `CC(C(=O)n1cc(-c2ccccc2)c(-c2ccccc2)c1)c1ccccc1` (stereo not given), the growth was 105%.
As for `COc1ccc(/C(=N/O)c2cc(F)c(F)c(OC)c2F)cc1O`, the figure is 29.3%; as for `Nc1c(C(=O)Nc2cccc([N+](=O)[O-])c2)sc2nc3c(cc12)C(O)CCC3` (stereo not given), 33.4%; as for `COc1cc(CNC(=O)CCSc2nc3ccccc3c(=O)n2Cc2cc(OC)c(OC)c(OC)c2)cc(OC)c1OC`, 17.3%.
Next, `CCC1CCc2nc3sc(C(=O)Nc4cccc(C)c4)c(N)c3cc2C1` (stereo not given): 48.5%; `O=S=Nc1ccc([N+](=O)[O-])cc1`: 81.6%; `CCN(CC)P(=O)(N(CC)CC)N(CCCSC/C=C(\C)CC/C=C(\C)CCC=C(C)C)CCCN1CCN(C)CC1`: 108%.
As for `COc1ccc(C(=O)c2cc(OC)c(OC)c(OC)c2)cc1/C=C/C(=O)c1ccc(O)cc1`, the figure is 2.74% (active).
For the compound `CCN(CC)CCC(=O)c1cccc2ccccc12`, the growth is 103%.
As for `COc1cc(-c2n[nH]nc2-c2ccc3c(c2)OCCO3)cc(OC)c1OC`, the figure is 9.43% (active); as for `O=C(Nc1ccc(F)cc1)c1cc([N+](=O)[O-])ccc1O`, 51.6%.
Next, `CC1=NN2C(=NC3=C(CCC/C3=C\c3ccc(Cl)cc3)C2c2ccc(Cl)cc2)S1` (stereo not given): 77.2%; `CC(=O)c1cc(C(=O)c2ccc3c(c2)Sc2ccccc2N3)c2cc(C)ccn12`: 5.18% (active).
For `CC1CCc2c(sc(NC(=O)CSc3nnc4ccccn34)c2C(N)=O)C1` (stereo not given), the growth was 108%.
Next, `NC(=O)NC(=O)/C=C/C(=O)OCCCl`: 110%; `CN(C)CCCNC(=O)C(c1ccccc1)c1ccccc1`: 111%; `Cc1nn(-c2ccc(Cl)cc2)c(=O)n1CCOc1ccccc1Cl`: 101%.
As for `Cc1nc(Nc2cccnc2)sc1C(=O)/C=C/c1ccc(Cl)cc1`, the figure is 12.9%.
